Screens from PubChem.
Pol iota inh – blocks human DNA polymerase iota activity; Pol iota fluorescent replication assay, 10 min; Potency, µM (series often up to 115 µM), for the others: top-dose activity, negative = inhibition, usual class: inhibitors; hit rate 1% among 390,000; AID 588590; further: potency means the concentration at half of the fitted maximal effect
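Fluorescent replication assay read twice, at 0 min and 10 min after adding 50 nM (final) substrate. Enzyme (10 nM) and compounds were first incubated 15 min at room temperature; enzyme-free buffer wells were negative controls.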
Pol kappa inh-1 – inhibitors of human DNA polymerase kappa. AID 588579. Q9UBT6. purified Pol kappa, fluorescent DNA synthesis assay, 10 min. Potency, µM (doses to about 107 µM), for inactives: at the top dose activity, negative = inhibition, usual class: inhibitors. hit rate 0.53% among 400,000; further: potency means the concentration at half of the fitted maximal effect; on the % scale 0 is the no-effect control and ±100 the full control effect
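Kinetic fluorescence screen: compound preincubated 15 min RT with 10 nM enzyme; 50 nM substrate (final) initiates; reads at 0/10 min.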
PI5P4K alpha inh – inhibitors of human PI5P4K alpha; hit rate 1.2% among 330,000; P48426; max response, %; AID 652105; PI5P4Kalpha enzyme, ADP-Glo luminescence, 60 min; hits give low values; active means max response of -50% or lower; inconclusive means between -30% and -50%; inactive means -30% or higher; further: value at the top dose of about 77 µM; on the % scale 0 is the no-effect control and ±100 the full control effect
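qHTS, 1536-well: enzyme/substrate mix, compound by pin tool, 5 microM ATP final; RT 60 min; ADP-Glo reagents 1 (45 min) then 2 (30 min); luminescence.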
POLB inh – DNA polymerase beta (human) inhibition | P06746 | Pol beta primer extension/strand displacement, fluorescence kinetic | Potency, µM (series often up to 114 µM), without a hit: at the highest dose activity change, negative = inhibition, most hits filed as inhibitors | hit rate 1.3% among 340,000 | AID 485314; further: potency means the concentration at half of the fitted maximal effect; on the % scale 0 is the no-effect control and ±100 the full control effect
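Values derive from four-parameter Hill fits of normalized kinetic data: reads at 0 and 10 min following addition of 50 nM substrate to 10 nM Pol beta preincubated 15 min with compound.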
PI4K2A inh – blocks human PI4K2A kinase activity; Q9BTU6; hit rate 0.13% among 420,000; activity change, negative = inhibition, % at 76.9 µM; purified PI4K2A, ADP-Glo luminescence, 1 h; hits give low values; in the data active means activity change below about -50%; inconclusive means mostly about -30% to -49%;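 further: -100% = wells without enzyme as full effect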
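Compounds are screened against recombinant PI4K2A using PI as substrate and ATP, the latter dispensed at 300 microM. Reactions run one hour at ambient temperature before ADP-Glo detection; full inhibition defined by wells lacking enzyme.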
Pol eta inh-1 – blocks human DNA polymerase eta activity; recombinant Pol eta, fluorescent DNA replication assay; Potency, µM (series often up to 114 µM), for the others: at the highest dose activity change, negative = inhibition, hits mostly inhibitors; hit rate 1.2% among 390,000; AID 588591; further: potency means the concentration at half of the fitted maximal effect; on the % scale 0 is the no-effect control and ±100 the full control effect
Target sequence (Q9Y253 whole entry, looked up): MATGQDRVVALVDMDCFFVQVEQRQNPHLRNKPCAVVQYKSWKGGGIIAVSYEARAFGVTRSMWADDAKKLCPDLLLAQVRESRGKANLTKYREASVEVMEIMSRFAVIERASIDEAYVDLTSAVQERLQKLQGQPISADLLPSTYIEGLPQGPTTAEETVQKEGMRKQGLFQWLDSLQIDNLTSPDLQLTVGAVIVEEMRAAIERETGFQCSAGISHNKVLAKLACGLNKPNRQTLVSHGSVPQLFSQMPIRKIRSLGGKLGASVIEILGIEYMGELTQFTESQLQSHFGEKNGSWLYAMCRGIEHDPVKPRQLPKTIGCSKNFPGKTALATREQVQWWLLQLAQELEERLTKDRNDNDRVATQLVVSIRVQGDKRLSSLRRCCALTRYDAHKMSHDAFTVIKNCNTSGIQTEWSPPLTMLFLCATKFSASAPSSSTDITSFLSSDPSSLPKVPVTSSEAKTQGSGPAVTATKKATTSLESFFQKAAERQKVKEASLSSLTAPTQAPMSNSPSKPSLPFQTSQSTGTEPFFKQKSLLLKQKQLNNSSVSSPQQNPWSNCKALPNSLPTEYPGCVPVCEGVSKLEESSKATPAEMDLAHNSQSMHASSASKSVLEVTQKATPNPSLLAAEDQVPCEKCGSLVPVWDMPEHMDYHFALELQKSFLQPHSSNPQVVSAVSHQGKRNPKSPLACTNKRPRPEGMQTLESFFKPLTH
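Pol eta (10 nM) was preincubated with compounds for 15 min at room temperature, after which fluorescent replication substrate (50 nM final) was added to start the reaction. Fluorescence was read kinetically at 0 and 10 min.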
GALK inh confirm – confirmation of human galactokinase (GALK) inhibitors; shares compounds with Pol eta inh-1; purified GALK, Kinase-Glo ATP depletion luminescence; Potency, µM (doses to about 115 µM), for the others: top-dose activity, negative = inhibition, most hits filed as inhibitors; hit rate 70% among 150; AID 2015
GALK redox cs – redox cycling activity in phenol red-HRP assay. Phenol red-HRP H2O2 redox cycling, absorbance 600 nm. Potency, µM (doses to about 115 µM), for inactives: at the top dose activity change, negative = H2O2 signal, actives largely listed as inhibitors. shares compounds with Pol eta inh-1. hit rate 40% among 150
HEK293 tox – counter-screen for GALK inhibitors: HEK293 cell cytotoxicity; shares compounds with Pol eta inh-1; HEK-293 viability, ATP luminescence (CellTiter-Glo), 24/48 h; Potency, µM (top dose mostly 46.1 µM), without a hit: top-dose activity change, negative = cytotoxicity, usual class: inhibitors; hit rate 10% among 170; further: potency means the concentration at half of the fitted maximal effect; on the % scale 0 is the no-effect control and ±100 the full control effect
Pol kappa inh-2 – confirmation of human DNA polymerase kappa inhibitors; shares compounds with Pol eta inh-1; purified Pol-kappa, fluorescent strand-displacement substrate; Potency, µM, hits mostly inhibitors; hit rate 76% among 920; further: potency means the concentration at half of the fitted maximal effect
Pol eta inh-2 – confirmation of human DNA polymerase eta inhibitors; shares compounds with Pol eta inh-1; Pol eta primer extension, TAMRA/BHQ fluorescence, 10 min; Potency, µM, actives largely listed as inhibitors; hit rate 64% among 2,600; AID 720502; further: potency means the concentration at half of the fitted maximal effect
* = called active by the depositor; ? = inconclusive; nt = no result given; [ ] = remark or other dose. An excerpt weighted towards active compounds, which were near 2.8% of everything screened. Unless noted, the call rests on the fitted dose curve; in most records, active means well fitted curve in the direction sought with a large enough effect; inconclusive means small, poorly fitted or top-dose-only effect, or another doubt; inactive means no such curve, though single readings can be large; an effect the other way counts as inactive or inconclusive.

SMILES | Pol iota inh | Pol kappa inh-1 | PI5P4K alpha inh | POLB inh | PI4K2A inh | Pol eta inh-1 | Pol eta inh-2 | others
O=C(O)CC(C(=O)O)c1ccc(OCCCCOc2ccc(C(CC(=O)O)C(=O)O)cc2)cc1 (stereo not drawn) | 79µM* | 79µM* | 1 | ? | 1 | 18µM* | 9.5* | Pol kappa inh-2=9.5*
O=C(O)COc1ccccc1/C=C1\SC(=S)N(/N=C/c2ccccc2O)C1=O | ? | -28% | -5 | -17% | -6 | 22µM* | 48* | Pol kappa inh-2=75*
COc1ccc2nc(N3C(=O)/C(=C/c4ccccc4)NC3=S)sc2c1 | -11% | -2% | -63* | ? | 0 | 32µM* | nt | Pol kappa inh-2=?
NNc1cc([N+](=O)[O-])cc2c1C(=O)N(Cc1ccccc1)S2=O (stereo not drawn) | 35µM* | 79µM* | -66* | ? | -8 | 45µM* | ? | Pol kappa inh-2=?
COc1ccc(C(=O)CSc2cc(C)[nH]c(=O)n2)cc1 | ? | 79µM* | -63* | 5.6µM* | -23 | 20µM* | ?
C/C(=N\Nc1cccc(C(=O)O)c1)c1ccc(Cl)s1 | 35µM* | 71µM* | 3 | 32µM* | -1 | 20µM* | 27*
COc1cc(/C=C2\SC(=S)N(CCC(=O)Nc3ccc(O)cc3)C2=O)cc(OC)c1OC | -8% | 8% | -8 | -20% | 0 | 5% | nt
O=C(O)/C=C/c1ccc(S(=O)(=O)Nc2ccc3[nH]c(=O)[nH]c3c2)cc1 | ? | -21% | ? | -1% | -5 | 25µM* | ?
O=C(O)c1ccc(-n2c(-c3cc(-c4ccco4)[nH]n3)n[nH]c2=S)cc1 | ? | ? | ? | ? | 1 | 10µM* | 30*
NNC(=O)c1cc(NS(=O)(=O)c2cccs2)cc(NS(=O)(=O)c2cccs2)c1 | 40µM* | ? | ? | nt | -5 | 20µM* | ?
CCCCNC(=O)C1CCCN1C(=O)Nc1cc(C)cc(C)c1 (stereo not drawn) | nt | nt | nt | nt | -3 | nt | nt
Cc1ccccc1NC(=O)Nc1nnc([C@@H]2C[C@H](O)[C@@H](CO)O2)s1 | nt | nt | -5 | nt | 1 | nt | nt
O=Nc1c(O)ccc2cc(S(=O)(=O)O)ccc12 | 18µM* | ? | -18 | nt | ? | 14µM* | 30* | Pol kappa inh-2=17*
C/C(=N/Nc1ccc(C(=O)O)cc1)c1ccc2c(c1)Nc1ccccc1S2 | 50µM* | ? | -23 | nt | -4 | 18µM* | 76* | Pol kappa inh-2=38*
COc1ccc(CN(C)C(=O)C2CCCN(c3nc4ccccc4o3)C2)cc1 (stereo not drawn) | nt | nt | nt | nt | 5 | nt | nt
CN(C)/[N+]([O-])=N/Oc1cc(F)c([N+](=O)[O-])cc1[N+](=O)[O-] | ? | -19% | nt | nt | nt | nt | nt
CC1=NOC(=O)/C1=C\c1ccc(-c2ccc(Br)cc2C(=O)O)o1 | ? | 79µM* | -22 | 13µM* | -9 | 40µM* | nt | Pol kappa inh-2=34*
Cc1ccc2cccc(O)c2n1 | 25% | -7% | nt | nt | nt | nt | nt
CC1=CN2C(=N)/C(=C/c3ccc([N+](=O)[O-])o3)C(=O)N=C2S1 | 16µM* | 32µM* | -67* | 18µM* | -19 | 4µM* | 60*
Cc1ccc2[nH]c(=O)c(CN(CCO)Cc3nnnn3Cc3ccccc3)cc2c1 | 9% | -15% | nt | nt | nt | nt | nt
COC(=O)C1CN(Cc2cn(Cc3ccc(OC)cc3)nn2)CCS(=O)(=O)N1Cc1ccc(Cl)cc1 (stereo not drawn) | nt | nt | nt | nt | 5 | nt | nt
COc1ccc(N2Cc3cccc(C(=O)Nc4ccc(Cl)cc4)c3C2=O)cc1 | ? | -32% | nt | 13µM* | 3 | ? | ? | Pol kappa inh-2=?
Cc1occc1C(=O)NCc1ccccc1 | 0% | -7% | -7 | 0% | 4 | -15% | nt
CCOC(=O)Cc1csc(NC(=O)NC2(C(F)(F)F)Oc3cc(Cl)c(Cl)cc3O2)n1 | -10% | 20µM* | -6 | -7% | 11 | -20% | nt | Pol kappa inh-2=11*
O=C(COC(=O)c1ccc(O)cc1O)Nc1ncc(Cl)cc1Cl | -9% | -17% | -13 | nt | 2 | ? | ?
SMILES | Pol iota inh | Pol kappa inh-1 | PI5P4K alpha inh | POLB inh | PI4K2A inh | Pol eta inh-1 | Pol eta inh-2 | others
CCOC(=O)C(C)Nc1ncnc2onc(C)c12 (stereo not drawn) | -1% | -2% | nt | 19% | -1 | -4% | nt
c1ccc(C(O[C@H]2CCCN(CCc3ccc4c(c3)OCO4)C2)c2ccccc2)cc1 | nt | nt | nt | nt | -4 | nt | nt
COc1cc(C(=O)O)cc(OC)c1OCc1cc(C(=O)O)oc1C | ? | -42% | -16 | 18µM* | 4 | 3.2µM* | 48* | Pol kappa inh-2=42*
O=C(Nc1ccc2cn[nH]c2c1)c1c(Cl)cccc1Cl | 16% | -9% | -24 | -8% | -2 | -10% | nt
Cc1ccnc2ccc([N+](=O)[O-])cc12 | 1% | -26% | nt | nt | nt | nt | nt
CCNc1ccc(S(=O)(=O)N(C)C)cc1NCC(=O)Nc1ccccc1F | 53% | -3% | -9 | 48% | 0 | -16% | nt
COc1ccc(-n2c(NC(=O)c3ccco3)c(C#N)c3nc4ccccc4nc32)cc1 | 26% | -28% | -28 | -117% | -30 | 20µM* | 85* | Pol kappa inh-2=67*
